Calls of active or inactive are those of the source. How the source made its calls: active means hit-call score of the fitted dose curve at least 0.9, where 1 is the maximum; inactive means score below 0.9.

Holding throughout (details): mRNA level, 48 h; actives raise or lower the signal
Read-out in assay [1]: Cyclin D2 (CCND2), CCND2 (gene 894)
The assay can be described thus: LTEA_HepaRG_CCND2: Life Technologies and Expression Analysis (LTEA) Assay for Cyclin D2 (CCND2) using HepaRG (AID 2283449).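 Further: CCND2 transcript measured by TaqMan qRT-PCR and normalised to three housekeeping genes.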 The procedure, abridged:
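In this HepaRG study, an eight-point concentration series (max 100 uM, 0.5% DMSO) is applied for 48 h. CCND2 mRNA change is derived by qRT-PCR normalised to ACTB, GAPDH and POLR2A.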

Read-out in assay [2]: Cyclin Dependent Kinase Inhibitor 1A (CDKN1A), CDKN1A (gene 1026)
The assay can be described thus: LTEA_HepaRG_CDKN1A: Life Technologies and Expression Analysis (LTEA) Assay for Cyclin Dependent Kinase Inhibitor 1A (CDKN1A) using HepaRG (AID 2283450). In a few lines:
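Read-out is CDKN1A mRNA by TaqMan qRT-PCR, normalized to three housekeeping genes and fitted in both directions against the DMSO baseline. Human HepaRG cells were treated 48 h with test chemicals up to 100 uM in half-log steps, 0.5% DMSO.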

Read-out in assay [3]: Cyclin D1 (CCND1), CCND1 (gene 595)
The assay can be described thus: LTEA_HepaRG_CCND1: Life Technologies and Expression Analysis (LTEA) Assay for Cyclin D1 (CCND1) using HepaRG (AID 2283451).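 On AC50: differentiated human HepaRG liver cells in serum-free induction medium; TaqMan qRT-PCR transcript level normalised to ACTB GAPDH and POLR2A housekeeping genes.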 In a few lines:
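HepaRG plated 48 h, medium switched to serum-free induction medium, chemicals added in duplicate (top 100 uM, half-log steps, 0.5% DMSO) for 48 h, cells lysed, RNA measured by TaqMan qRT-PCR.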

Read-out in assay [4]: catalase (CAT), CAT (gene 847)
Nature of the assay: LTEA_HepaRG_CAT: Life Technologies and Expression Analysis (LTEA) Assay for catalase (CAT) using HepaRG (AID 2283452).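 On AC50: TaqMan qRT-PCR signal normalized to ACTB GAPDH and POLR2A housekeeping genes.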 In a few lines: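 Differentiated HepaRG cells in serum-free induction medium were dosed 48 h in duplicate, eight half-log concentrations from 100 uM in 0.5% DMSO. Transcript measured by TaqMan qRT-PCR, normalised to ACTB/GAPDH/POLR2A, fitted bidirectionally against DMSO.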

Read-out in assay [5]: flavin-containing dimethylaniline monooxygenases 3 (FMO3), FMO3 (gene 2328)
Nature of the assay: LTEA_HepaRG_FMO3: Life Technologies and Expression Analysis (LTEA) Assay for flavin-containing dimethylaniline monooxygenases 3 (FMO3) using HepaRG (AID 2283453).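 On AC50: differentiated human HepaRG liver cells in serum-free induction medium; FMO3 transcript by TaqMan qRT-PCR normalized to ACTB GAPDH and POLR2A.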 The procedure, abridged:
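FMO3 transcript quantified by TaqMan qRT-PCR against three housekeeping genes after 48 h chemical exposure of HepaRG cells. Eight-point half-log series, top 100 uM, 0.5% DMSO vehicle; phenobarbital 1mM induction control; up- or down-regulation fitted.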

Read-out in assay [6]: Cytochrome P450 (CYP1A1), CYP1A1 (gene 1543)
The assay can be described thus: LTEA_HepaRG_CYP1A1: Life Technologies and Expression Analysis (LTEA) Assay for Cytochrome P450 (CYP1A1) using HepaRG (AID 2283454). The procedure, abridged: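 HepaRG, 48 h post-plating switched to serum-free induction medium; 8-pt conc-response (top 100 uM, half-log, 0.5% DMSO), duplicates, 48 h. Lysis in RLT, TaqMan qRT-PCR for CYP1A1; gain or loss vs DMSO.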

Read-out in assay [7]: Forkhead box O1 (FOXO1), FOXO1 (gene 2308)
Nature of the assay: LTEA_HepaRG_FOXO1: Life Technologies and Expression Analysis (LTEA) Assay for Forkhead box O1 (FOXO1) using HepaRG (AID 2283456). The procedure, abridged:
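Using one lot of HepaRG hepatic cells kept in 0.5% DMSO, the team applied test chemicals in duplicate, half-log dilutions from 100 uM, for 48 h. Expression, normalised to ACTB/GAPDH/POLR2A, was compared with vehicle in either direction.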

Read-out in assay [8]: Forkhead box O3 (FOXO3), FOXO3 (gene 2309)
Nature of the assay: LTEA_HepaRG_FOXO3: Life Technologies and Expression Analysis (LTEA) Assay for Forkhead box O3 (FOXO3) using HepaRG (AID 2283459). In a few lines: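 Gene-expression endpoint: FOXO3 transcript level by qRT-PCR in HepaRG cultures treated 48 h with chemicals up to 100 uM (half-log, 0.5% DMSO vehicle).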

Read-out in assay [9]: growth arrest and DNA damage 45 (GADD45B), GADD45B (gene 4616)
Nature of the assay: LTEA_HepaRG_GADD45B: Life Technologies and Expression Analysis (LTEA) Assay for growth arrest and DNA damage 45 (GADD45B) using HepaRG (AID 2283461). The procedure, abridged: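 HepaRG, ~100,000 cells/well, 48 h plating; serum-free induction medium; cpd 100 uM top, half-log x8, 0.5% DMSO, duplicate, 48 h; lysis in RLT, RNA isolation, qRT-PCR; norm ACTB/GAPDH/POLR2A; bidirectional fit vs DMSO.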

Read-out in assay [10]: ABC Transporter (ABCC3), ABCC3 (gene 8714)
The assay can be described thus: LTEA_HepaRG_ABCC3: Life Technologies and Expression Analysis (LTEA) Assay for ABC Transporter (ABCC3) using HepaRG (AID 2283462). In a few lines: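 Human HepaRG, 48 h dosing, 8-pt half-log series from 100 uM, 0.5% DMSO vehicle, duplicates. ABCC3 mRNA by TaqMan qRT-PCR, housekeeping-normalized; bidirectional curve fit vs DMSO.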

Read-out in assay [11]: ABC Transporter (ABCB11), ABCB11 (gene 8647)
The assay can be described thus: LTEA_HepaRG_ABCB11: Life Technologies and Expression Analysis (LTEA) Assay for ABC Transporter (ABCB11) using HepaRG (AID 2283463). In a few lines: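 Using HepaRG cultures held in 0.5% DMSO, chemicals were tested at half-log dilutions from 100 uM for 48 h. Induction or suppression of ABCB11 mRNA, normalized to ACTB, GAPDH and POLR2A, was fitted bidirectionally against vehicle.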

Read-out in assay [12]: ABC Transporter (ABCC2), ABCC2 (gene 1244)
Nature of the assay: LTEA_HepaRG_ABCC2: Life Technologies and Expression Analysis (LTEA) Assay for ABC Transporter (ABCC2) using HepaRG (AID 2283464). In a few lines: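 HepaRG, 48 h post-plating; serum-free induction medium; cpd 8-pt, 100 uM top, half-log, 0.5% DMSO, duplicate, 48 h. Readout: ABCC2 mRNA by qRT-PCR, norm. ACTB/GAPDH/POLR2A. Bidirectional fit vs DMSO baseline.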

Read-out in assay [13]: Broad substrate specificity ATP-binding cassette transporter ABCG2 (Homo sapiens) (UniProt Q9UNQ0)
Nature of the assay: LTEA_HepaRG_ABCG2: Life Technologies and Expression Analysis (LTEA) Assay for ABC Transporter (ABCG2) using HepaRG (AID 2283465). In a few lines:
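Gene expression of ABCG2 in HepaRG liver cells is quantified by qRT-PCR following 48 h exposure across an eight-point series topping at 100 uM. Values come from bidirectional fitting relative to DMSO vehicle.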

Read-out in assay [14]: ATP-citrate lyase (ACLY), ACLY (gene 47)
The assay can be described thus: LTEA_HepaRG_ACLY: Life Technologies and Expression Analysis (LTEA) Assay for ATP-citrate lyase (ACLY) using HepaRG (AID 2283466). In a few lines:
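ACLY expression changes in human HepaRG liver cells are quantified by qRT-PCR after 48 h exposure to test chemicals (maximum 100 uM, half-log steps). Values are fitted in both directions relative to 0.5% DMSO vehicle.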

Read-out in assay [15]: Peroxisomal acyl-coenzyme A oxidase 1 (ACOX1) gene, ACOX1 (gene 51)
The assay can be described thus: LTEA_HepaRG_ACOX1: Life Technologies and Expression Analysis (LTEA) Assay for Peroxisomal acyl-coenzyme A oxidase 1 (ACOX1) gene using HepaRG (AID 2283467). The procedure, abridged:
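Human HepaRG hepatic cultures, 48 h treatment with test chemicals up to 100 uM. ACOX1 expression read by qRT-PCR relative to 0.5% DMSO vehicle.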

Read-out in assay [16]: Alkaline Phosphatase, Placental (ALPP) gene, ALPP (gene 250)
Nature of the assay: LTEA_HepaRG_ALPP: Life Technologies and Expression Analysis (LTEA) Assay for Alkaline Phosphatase, Placental (ALPP) gene using HepaRG (AID 2283468).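 On AC50: differentiated human HepaRG liver cells in serum-free induction medium.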 The procedure, abridged:
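HepaRG, 48 h plating then 48 h dosing, serum-free induction medium, 0.5% DMSO. 8 conc, half-log, max 100 uM, duplicates. Endpoint: ALPP transcript by qRT-PCR, housekeeping-normalized; gain or loss fitted vs DMSO.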

Read-out in assay [17]: CFLAR gene, CFLAR (gene 8837)
The assay can be described thus: LTEA_HepaRG_CFLAR: Life Technologies and Expression Analysis (LTEA) Assay for CFLAR gene using HepaRG (AID 2283455). In a few lines:
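Gain- or loss-of-signal changes in CFLAR transcript were fitted bidirectionally relative to 0.5% DMSO. Cells (HepaRG, duplicate wells) were dosed for 48 h across eight half-log concentrations topping at 100 uM; quantitation by TaqMan qRT-PCR.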

Read-out in assay [18]: growth arrest and DNA damage 45 (GADD45A), GADD45A (gene 1647)
Nature of the assay: LTEA_HepaRG_GADD45A: Life Technologies and Expression Analysis (LTEA) Assay for growth arrest and DNA damage 45 (GADD45A) using HepaRG (AID 2283458). In a few lines: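 Transcript induction or loss, quantified by TaqMan qRT-PCR against three housekeeping genes, is the read-out. HepaRG cells received chemicals for 48 h across eight half-log concentrations from 100 uM in 0.5% DMSO; gain and loss fitted relative to DMSO.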

Read-out in assay [19]: ABC Transporter (ABCB1), ABCB1 (gene 5243)
The assay can be described thus: LTEA_HepaRG_ABCB1: Life Technologies and Expression Analysis (LTEA) Assay for ABC Transporter (ABCB1) using HepaRG (AID 2283460). In a few lines:
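Human liver HepaRG line treated 48 h with up to 100 uM compound (eight half-log points, 0.5% DMSO); ABCB1 mRNA change fitted bidirectionally against DMSO controls.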

Sequence of Broad substrate specificity ATP-binding cassette transporter ABCG2 (Homo sapiens) (Q9UNQ0 whole entry, looked up): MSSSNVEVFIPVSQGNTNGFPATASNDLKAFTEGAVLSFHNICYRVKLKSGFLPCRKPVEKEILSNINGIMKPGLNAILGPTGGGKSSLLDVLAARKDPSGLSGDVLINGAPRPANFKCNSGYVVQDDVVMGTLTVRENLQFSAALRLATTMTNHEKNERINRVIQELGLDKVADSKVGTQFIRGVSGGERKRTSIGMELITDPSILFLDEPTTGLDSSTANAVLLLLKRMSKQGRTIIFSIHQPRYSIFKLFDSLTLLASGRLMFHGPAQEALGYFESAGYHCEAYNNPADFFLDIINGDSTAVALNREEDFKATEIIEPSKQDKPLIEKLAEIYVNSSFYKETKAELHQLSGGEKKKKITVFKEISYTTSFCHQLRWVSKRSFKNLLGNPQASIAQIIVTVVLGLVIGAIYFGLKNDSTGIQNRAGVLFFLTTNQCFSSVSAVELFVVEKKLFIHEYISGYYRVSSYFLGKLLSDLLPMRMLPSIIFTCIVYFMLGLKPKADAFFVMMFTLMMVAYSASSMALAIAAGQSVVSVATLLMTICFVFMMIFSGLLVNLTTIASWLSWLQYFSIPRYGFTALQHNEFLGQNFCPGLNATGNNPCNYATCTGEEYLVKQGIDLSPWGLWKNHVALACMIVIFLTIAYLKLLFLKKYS

On to `CCOC(=O)C(C)(C)Oc1ccc(Cl)cc1`, for which the figures for the AC50 in assay [1] and in [6] were 12.2 µM (active) and 50 µM (active), respectively. The compound was classed as inactive in assay [2], in assay [3], in [4], in assay [5], in [7] and in assay [8]. For the same compound, the outcome in [9], in assay [10], in assay [11], in assay [12], in assay [13] and in assay [14] was inactive. Moreover, the call in [15] and in assay [16] was inactive.
Take `C=CCOC(=O)c1ccccc1C(=O)OCC=C`: the outcome in assay [2], in [3], in assay [4], in assay [5], in assay [17] and in assay [7] was inactive. Also, the compound was classed as inactive in assay [8], in assay [9], in assay [10], in [11], in assay [12] and in assay [13]. In addition, the result in assay [14], in [15] and in assay [16] was inactive. The AC50 in [6] was 50 µM (active).
Take `C[C@]12C=CC(=O)C=C1CC[C@@H]1[C@@H]2C(=O)C[C@@]2(C)[C@H]1CC[C@]2(O)C(=O)CO`: the AC50 is 12.3 µM (active) in assay [3] and 50 µM (active) in assay [12]. Also, the outcome in [4], in assay [5], in [17], in [7], in [18] and in assay [8] was inactive. Further, the compound was classed as inactive in assay [9], in assay [10], in [11], in assay [13], in [14] and in [15]. In addition, in assay [16], the outcome was inactive.
`O=[N+]([O-])C(CO)(CO)CO`: the compound was called inactive in assay [1], in assay [2], in assay [3], in assay [4], in assay [5] and in [7]. Moreover, the compound was called inactive in assay [9], in assay [10], in [11], in assay [12], in [13] and in assay [15]. Besides, the call in [16] was inactive. Also, in [6], the half-maximal activity concentration (AC50) is 25.3 µM (active).
Regarding `COc1cc(S(=O)(=O)O)c(C)cc1N=Nc1c(O)ccc2cc(S(=O)(=O)O)ccc12`, the outcome in [1], in assay [2], in assay [3], in [4], in assay [5] and in assay [17] was inactive. For the same compound, the compound was called inactive in assay [7], in assay [8], in [19], in assay [9], in [10] and in assay [11]. Further, the call in assay [12], in assay [13], in [14], in assay [15] and in [16] was inactive.
For `Oc1ccc2c(c1)OC[C@@H](N1CCC(O)(c3ccc(F)cc3)CC1)[C@H]2O`, the result in assay [2], in assay [3], in [4], in assay [5], in [6] and in [7] was inactive. The compound was classed as inactive in assay [18], in assay [8], in [9], in assay [10], in [11] and in [12]. For the same compound, the call in assay [13], in assay [14], in [15] and in assay [16] was inactive.
On to `CC(C)(C)c1cc(O)c(C(C)(C)C)cc1O`, for which the call in assay [1], in assay [2], in [3], in assay [8], in [9] and in assay [13] was inactive. In assay [14], the result was inactive. Further, the AC50 in assay [4] was 78.8 µM (active); in assay [5], 78.1 µM (active); in [7], 77.7 µM (active); in assay [18] it was 50 µM (active); in assay [19], 90.3 µM (active); in assay [10], 73.6 µM (active). The AC50 in assay [11] is 72.7 µM (active); in assay [12], 85.9 µM (active); in assay [15], 77.3 µM (active); in assay [16], 90.8 µM (active).
As to `O=C(O)Cc1ccccc1Nc1c(Cl)cccc1Cl`, the result in assay [2], in assay [3], in assay [4], in assay [5], in assay [17] and in assay [7] was inactive. Besides, the compound was called inactive in assay [8], in assay [9], in assay [10], in [11], in [13] and in assay [14]. The outcome in assay [15] and in [16] was inactive. The AC50 in [6] was 76.4 µM (active); in assay [12] it was 13 µM (active).

These data come from PubChem BioAssay (EPA / NIEHS).
